Here are results for 36 molecules from PubChem BioAssay (NCI).

About 83,000 compounds went through this panel and 20% of them were active in at least one assay; those are over-represented in the sample as a whole.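 Treatment: one concentration, 48 hours, 96-well format. Scoring: percent growth, with anything below 10 considered active.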 A number with no mark means an inactive call. Calls of active or inactive are those of the source.

In the assay the test system is NCI-H522 lung. In words: NCI-60 one-dose screen, 48 h (100 = growth as untreated, 0 = no growth, -100 = all killed). To be noted: 10 µM unless noted.
On to `CCCc1cc(NC)nc(S(=O)(=O)CC)n1`, for which the growth is 95.9%. The result for `Cc1ccc(Cl)cc1Nc1nc(C(F)(F)F)ccc1C(=O)N/N=C/c1cccnc1` reads -5.81% (active); that for `Cc1ccc(/C=C2\CN(C(=O)OC(C)(C)C)C/C(=C\c3ccc(C)cc3)C2=O)cc1`, 58.4%. As to `O=C(Nc1cccc([N+](=O)[O-])c1)c1cc2ccccc2cc1O`, the growth was -3.91% (active). The result for `NC(=O)c1c(NC(=O)c2ccccc2)sc2c1CCC(=O)C2` reads -9.03% (active).

Take `COc1cc(N2C(=O)[C@H](O)C2c2ccc(SC)cc2)cc(OC)c1OC` (stereo partly specified): the growth is -19.8% (active). To `Cn1cc(-c2nc(-c3c[nH]c4ccncc34)cs2)c2ccccc21` belongs 66.8%. The result for `OCCNCCCOc1ccc2ncnc(Nc3ccc(Oc4cccc(C(F)(F)F)c4)c(Cl)c3)c2c1` reads 30.8%; that for `O=S(=O)(NCCNc1cc(-c2c(-c3cccc(O)c3)nc3sccn23)ccn1)c1ccc(C(F)(F)F)cc1`, 38.1%; that for `CCOC(=O)c1nc(Nc2ccc(NC(=O)Nc3ccc(F)cc3)cc2)c2ccccc2n1`, 98.5%. To `CCN1C(=O)N(CC)C2C1NN=c1s/c(=C\c3cccc([N+](=O)[O-])c3)c(=O)n12` (stereo unspecified) belongs -4.92% (active).

Turning to `C#Cc1cccc(Nc2ncnc3ccc(-c4cnc(N)nc4)cc23)c1`, the growth was 10.5%. To `CCN(CC)CCSc1nc(-c2ccccc2)c(C#N)c(=O)[nH]1` belongs 104%; to `CN1C(=O)/C(=C/c2cn(-c3ccccc3)nc2-c2ccccc2)SC1=S`, 90.2%; to `O=C1Nc2ccccc2/C1=C\c1nc(-c2ccccc2)n2ccccc12`, 77.7%. To `COc1ccc(NC(=O)c2sc3nc(C)c(C(=O)/C=C/c4cccc(OC)c4)cc3c2N)cc1` belongs 39.2%. To `Nc1nc2c([nH]1)c1[nH]c3ccccc3c1c1[nH]c3ccccc3c21` belongs 26.4%; to `Cc1ccc(-c2nc3nc(-c4ccc(F)cc4)nc(N4CCNCC4)c3o2)cc1`, 79.8%. Consider `COc1ccc(OC)c(C(=O)/C=C/c2cc3c(c(OC)c2OC)OCO3)c1`, for which the growth is 74.3%.

With `CN1C(=O)/C(=C/c2ccc(C(=O)Nc3ncc(Cc4ccc(Cl)cc4)s3)cc2)SC1=S`, the growth was 36.4%. The result for `O=C(OCc1ccc2c(Cl)cc(Cl)c(O)c2n1)n1cncn1` reads 51.4%; that for `C[C@]12C=CC(=O)C=C1CCC1C2[C@@H](O)C[C@@]2(C)C1CC[C@]2(O)C(=O)COC(=O)CCC(=O)O` (stereo partly specified), 103%. The result for `COc1ccc2c(c1)c(-c1noc(C(=O)c3cn(C)c4ccc(Br)cc34)n1)cn2C` reads 76.9%; that for `COc1ccc(/C=N/C2=C(C#N)C(c3cccc(Cl)c3)c3c(ccc4ccccc34)O2)cc1` (stereo unspecified), 3.61% (active); that for `Cc1ccccc1Cn1cnc2ccc(-c3cc(NC(=O)c4ccc(NC5CCN(C)CC5)cc4)n[nH]3)cc21`, 57.2%. In the case of `O=C1CC(N2C(=O)/C(=C/C(Cl)=C\c3ccc([N+](=O)[O-])cc3)SC2=S)C(=O)N1c1ccc(Cl)cc1` (stereo unspecified), the growth is -26.4% (active). The result for `CCN(CC)CCOc1ccc(-c2c(-c3ccccc3)c(=O)oc3ccccc23)cc1` reads 71.6%; that for `CCNC(=O)c1[nH]cc(-c2ccccc2)c1-c1cc(OC)c2c(c1OC)OCO2`, 93.4%; that for `Cc1cc(=O)[nH]c2c(C#N)cnn12`, 89.1%. To `COCCn1c(-c2csc(-c3cn(C)c4ccc(OC)cc34)n2)cc2cccnc21` belongs -24.5% (active); to `COC(=O)[C@]1(C)CCC[C@]2(C)[C@H]3C[C@H]4C(C(C)C)=C[C@]3(CC[C@H]21)[C@H]1[C@@H]4[C@@H](OCCC#N)CC[C@@H]1OCCC#N`, 28.4%; to `O=C(NCCCCNC(=O)OCc1ccc2c(Cl)cc(Cl)c(O)c2n1)OCc1ccc2c(Cl)cc(Cl)c(O)c2n1`, -2.86% (active).

Take `COC(=O)c1c2c(c(C)[n+]([O-])c1C)C(=O)C=C(NCc1ccc(Br)cc1)C2=O`: the growth is -44.8% (active). With `CCCCCCNC(=O)Oc1ccc(/C(=C(/C)Cc2ccc(OC)cc2)c2ccc(OCCCN(C)C)cc2)cc1`, the growth is 36.4%. Turning to `CCCCCCC1(C)NCCO1` (stereo unspecified), the growth was 100%. In the case of `CC[C@]12C=CCN3CC[C@@]4(c5cc(NC(=O)CCC(=O)OCc6cn(Cc7ccc(F)cc7)nn6)c(OC)cc5N(C)[C@H]4[C@@](O)(C(=O)OC)[C@@H]1OC(C)=O)[C@@H]32`, the growth is 98.5%.
